Reference: the supplement of paper PMC12669032

Tests used:
Assay in all cases: growth AUC relative to DMSO control (median of replicates) (fraction); higher = more growth (less inhibition), active = hit call of the paper
Settings in all cases: 20 µM; 24 h;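 active = AUC reduced over 20% with Padj below 0.05 in at least 2 of 3 replicates; inactive = otherwise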
Coprococcus comes = test system: Coprococcus comes
Outline: (§1)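 Each value is the median of three biological replicates, grown on separate days, of a gut bacterial monoculture incubated anaerobically at 37 °C in mGAM with 20 µM compound (1% DMSO). Cultures started at OD600 0.05 and were read at OD600 hourly for 24 h, with the minimum OD set to 0. Area under the growth curve was normalised to the plate median of solvent-only wells, or to row and column medians on the industrial chemical plate.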

Escherichia coli ED1a = test system: Escherichia coli ED1a
Outline: as §1

Escherichia coli IAI1 = test system: Escherichia coli IAI1
Outline: as §1

Eubacterium rectale = test system: Eubacterium rectale
Outline: as §1

[1] = test system: Fusobacterium nucleatum subsp. animalis
Outline: as §1

Lactobacillus gasseri = test system: Lactobacillus gasseri
Outline: as §1

Lactobacillus paracasei = test system: Lactobacillus paracasei
Outline: as §1

Odoribacter splanchnicus = test system: Odoribacter splanchnicus
Outline: as §1

[2] = test system: Parabacteroides distasonis
Outline: as §1

Parabacteroides merdae = test system: Parabacteroides merdae
Outline: as §1

Roseburia intestinalis = test system: Roseburia intestinalis
Outline: as §1

Streptococcus salivarius = test system: Streptococcus salivarius
Outline: as §1

Measured: growth AUC

S=C([S-])NCCNC(=S)[S-].[Zn+2]
inactive: Coprococcus comes 0.994 | Escherichia coli ED1a 0.998 | Escherichia coli IAI1 0.992 | Eubacterium rectale 1.1 | [1] 0.978 | Lactobacillus gasseri 0.966 | Lactobacillus paracasei 1.01 | Odoribacter splanchnicus 0.999 | [2] 1.01 | Parabacteroides merdae 0.974 | Roseburia intestinalis 0.975 | Streptococcus salivarius 0.97

CON(C(=O)c1cc(C)oc1C)C1CCCCC1
inactive: Coprococcus comes 0.992 | Escherichia coli ED1a 1.01 | Escherichia coli IAI1 0.968 | Eubacterium rectale 1 | [1] 1.03 | Lactobacillus gasseri 1.05 | Lactobacillus paracasei 0.991 | Odoribacter splanchnicus 1.02 | [2] 1.05 | Parabacteroides merdae 0.982 | Roseburia intestinalis 1.09 | Streptococcus salivarius 0.989

CCNc1nc(NCC)nc(OC)n1
inactive: Coprococcus comes 1.05 | Escherichia coli ED1a 1.03 | Escherichia coli IAI1 0.975 | Eubacterium rectale 1 | [1] 1.01 | Lactobacillus gasseri 0.921 | Lactobacillus paracasei 0.977 | Odoribacter splanchnicus 1.01 | [2] 1.04 | Parabacteroides merdae 1 | Roseburia intestinalis 0.993 | Streptococcus salivarius 1.01

CCc1ccc(O)cc1
inactive: Coprococcus comes 0.934 | Escherichia coli ED1a 1.02 | Escherichia coli IAI1 0.997 | Eubacterium rectale 0.988 | [1] 1.13 | Lactobacillus gasseri 0.963 | Lactobacillus paracasei 0.84 | Odoribacter splanchnicus 0.979 | [2] 1.02 | Parabacteroides merdae 0.968 | Roseburia intestinalis 0.919 | Streptococcus salivarius 0.946

Cc1ccc(C(C)NC(=O)[C@@H](NC(=O)OC(C)C)C(C)C)cc1 (stereo partly specified)
inactive: Coprococcus comes 1.01 | Escherichia coli ED1a 1.01 | Escherichia coli IAI1 0.992 | Eubacterium rectale 1.08 | [1] 1.08 | Lactobacillus gasseri 0.895 | Lactobacillus paracasei 1.02 | Odoribacter splanchnicus 0.953 | [2] 0.917 | Parabacteroides merdae 1.01 | Roseburia intestinalis 0.956 | Streptococcus salivarius 0.963

CN(C)C(=O)Nc1ccccc1
inactive: Coprococcus comes 0.965 | Escherichia coli ED1a 0.951 | Escherichia coli IAI1 0.978 | Eubacterium rectale 0.978 | [1] 0.961 | Lactobacillus gasseri 1.03 | Lactobacillus paracasei 0.949 | Odoribacter splanchnicus 1.04 | [2] 1.05 | Parabacteroides merdae 1.02 | Roseburia intestinalis 0.983 | Streptococcus salivarius 0.969

O=C1NCC[n+]2ccccc21.[Br-]
inactive: Coprococcus comes 1.02 | Escherichia coli ED1a 0.966 | Escherichia coli IAI1 0.978 | Eubacterium rectale 1.07 | [1] 0.908 | Lactobacillus gasseri 0.882 | Lactobacillus paracasei 0.961 | Odoribacter splanchnicus 0.968 | [2] 0.923 | Parabacteroides merdae 0.972 | Roseburia intestinalis 0.992 | Streptococcus salivarius 0.987

C=CCc1ccc(OC)c(OC)c1
active: Odoribacter splanchnicus 0.694
inactive: Coprococcus comes 1.01 | Escherichia coli ED1a 0.994 | Escherichia coli IAI1 1.04 | Eubacterium rectale 1 | [1] 1.06 | Lactobacillus gasseri 1.03 | Lactobacillus paracasei 1 | [2] 1.3 | Parabacteroides merdae 1.04 | Roseburia intestinalis 1.03 | Streptococcus salivarius 1.02

NC(=O)C1CO1 (stereo unspecified)
inactive: Coprococcus comes 0.93 | Escherichia coli ED1a 0.957 | Escherichia coli IAI1 0.946 | Eubacterium rectale 0.989 | [1] 0.923 | Lactobacillus gasseri 0.995 | Lactobacillus paracasei 1.02 | Odoribacter splanchnicus 0.949 | [2] 0.895 | Parabacteroides merdae 0.946 | Roseburia intestinalis 0.855 | Streptococcus salivarius 1.01

CCOC(=O)C1=NOC(c2ccccc2)(c2ccccc2)C1
inactive: Coprococcus comes 0.974 | Escherichia coli ED1a 0.974 | Escherichia coli IAI1 0.997 | Eubacterium rectale 0.932 | [1] 0.956 | Lactobacillus gasseri 0.99 | Lactobacillus paracasei 1.06 | Odoribacter splanchnicus 0.944 | [2] 1.14 | Parabacteroides merdae 0.948 | Roseburia intestinalis 1.01 | Streptococcus salivarius 0.959

COc1cc(OC)nc(NC(=O)NS(=O)(=O)Nc2ccccc2C(=O)C2CC2)n1
inactive: Coprococcus comes 0.952 | Escherichia coli ED1a 1 | Escherichia coli IAI1 0.978 | Eubacterium rectale 0.807 | [1] 0.97 | Lactobacillus gasseri 1.07 | Lactobacillus paracasei 1.01 | Odoribacter splanchnicus 0.963 | [2] 0.964 | Parabacteroides merdae 0.913 | Roseburia intestinalis 1.1 | Streptococcus salivarius 0.955

CC(C)N(C(=O)CS(=O)(=O)[O-])c1ccccc1.[Na+]
inactive: Coprococcus comes 0.982 | Escherichia coli ED1a 0.978 | Escherichia coli IAI1 0.988 | Eubacterium rectale 1.07 | [1] 1.09 | Lactobacillus gasseri 0.948 | Lactobacillus paracasei 1 | Odoribacter splanchnicus 0.981 | [2] 0.96 | Parabacteroides merdae 1 | Roseburia intestinalis 1.02 | Streptococcus salivarius 0.997

CC(C)(SC(=O)N1CCCCC1)c1ccccc1
inactive: Coprococcus comes 0.998 | Escherichia coli ED1a 1.01 | Escherichia coli IAI1 1.01 | Eubacterium rectale 1.02 | [1] 1.07 | Lactobacillus gasseri 1.01 | Lactobacillus paracasei 1.02 | Odoribacter splanchnicus 1 | Parabacteroides merdae 0.965 | Roseburia intestinalis 1.05 | Streptococcus salivarius 0.98
active: [2] 0.778
